Sampled rows, rich in hits. Any-hit rate of the full collection: about 7.5%.
FLuc counter: firefly luciferase modulation, counter-screen for miR-21 project | AID 588342 | P08659 | Potency, µM (series often up to 57.5 µM), for inactives: top-dose activity change, negative = inhibition, most hits filed as inhibitors | hit rate 6.9% among 360,000 | purified FLuc, Km substrates, luminescence inhibition;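 further: plate controls were vehicle for no effect and reference inhibitor for full effect; nearly all actives have a fitted effect of over 55% in size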
Target sequence (P08659 whole entry, looked up): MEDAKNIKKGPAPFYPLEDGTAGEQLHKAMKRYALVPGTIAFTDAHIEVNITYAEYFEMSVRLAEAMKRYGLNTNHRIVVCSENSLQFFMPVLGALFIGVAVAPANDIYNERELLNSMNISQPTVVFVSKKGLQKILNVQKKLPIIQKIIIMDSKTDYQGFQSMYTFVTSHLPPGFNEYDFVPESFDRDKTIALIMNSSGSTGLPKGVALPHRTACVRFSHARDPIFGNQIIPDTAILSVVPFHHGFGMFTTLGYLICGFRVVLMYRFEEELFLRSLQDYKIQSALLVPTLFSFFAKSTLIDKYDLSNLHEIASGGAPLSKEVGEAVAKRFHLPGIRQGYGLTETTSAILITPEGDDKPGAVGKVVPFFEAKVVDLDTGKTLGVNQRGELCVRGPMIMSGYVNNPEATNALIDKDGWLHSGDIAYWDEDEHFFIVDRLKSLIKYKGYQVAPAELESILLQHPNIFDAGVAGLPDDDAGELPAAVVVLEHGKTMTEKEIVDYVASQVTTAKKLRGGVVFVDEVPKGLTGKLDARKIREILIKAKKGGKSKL
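Purified P. pyralis luciferase, 10 nM final, with Km-level 10 uM D-luciferin and 10 uM ATP in 50 mM Tris acetate pH 7.5, 10 mM Mg acetate, 0.01% Tween-20, 0.05% BSA; 6-point qHTS titration about 60 µM downward; luminescence read.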
SMN2 splice up: increases expression of the SMN2 splice variant; hit rate 2.8% among 210,000; HEK293 SMN2-luciferase splicing reporter, luminescence, 30-36 h; AID 1458; Potency, µM (titrated, usually from 46.1 µM), for the others: at the highest dose activity change, positive = activation, actives largely listed as activators; further: % of control where 0% means no effect; nearly all actives have a fitted effect of over 55% in size
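qHTS luciferase splicing reporter: luminescence rises when SMN2 exon 7 is included in transfected HEK293 cells. Compound exposure lasted 30-36 h at 37C, with 4.5 mM final sodium butyrate as control, followed by a ONE-Glo read.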
Rab9 prom act: activates the Rab9 promoter | Potency, µM (top dose mostly 9.22 µM), inactives show at the highest dose activation, negative = inhibition, actives largely listed as activators | Huh7 Rab9 promoter-luciferase reporter, luminescence, 24 h | hit rate 2.8% among 320,000; further: % of control where 0% means no effect; nearly all actives have a fitted effect of over 60% in size
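Promoter activation is measured as luciferase luminescence in Huh7 cells stably transfected with a Rab9 promoter–luciferase construct, following 24 h compound exposure at 37 °C and 10 min reagent incubation at ambient temperature.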
Luc counter: blocks Kinase-Glo luciferase, a counter-screen artifact; Potency, µM (doses to about 38.3 µM), without a hit: top-dose activity change, negative = inhibition, hits mostly inhibitors; Kinase-Glo luciferase, ATP luminescence, 8 min; hit rate 0.28% among 200,000; further: on the % scale 0 is the no-effect control and ±100 the full control effect; nearly all actives have a fitted effect of over 60% in size
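Inhibition of Kinase-Glo luciferase light generation was assessed at 10 uM ATP in pH 7.2 imidazole buffer, with luminescence measured after eight minutes at ambient temperature.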
ELG1 genotoxic: induces genotoxicity in HEK293T cells with luciferase-tagged ELG1; HEK293T ELG1-luciferase reporter, luminescence, 16 h; Potency, µM (highest dose often 46 µM), inactives show at the highest dose activity change, positive = activation, hits mostly activators; hit rate 1.3% among 330,000; AID 504466; further: % of control where 0% means no effect; nearly all actives have a fitted effect of over 60% in size
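Screening used a luciferase reporter fused to human ELG1 in HEK293T cells. Luminescence was read on a CCD plate imager after 16 hr exposure and 30 min ONE-Glo incubation.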
NPC1 prom act: NPC1 promoter activation; AID 485313; Huh7 NPC1 promoter luciferase reporter, 24 h; Potency, µM (series often up to 9.22 µM), for the others: at the highest dose activation, usual class: activators; hit rate 2.4% among 320,000; further: % of control where 0% means no effect; nearly all actives have a fitted effect of over 60% in size
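Luminescence read-out of NPC1 promoter-driven luciferase in stably transfected Huh7 cells; compounds delivered in DMSO and left 24 h at 37C, 5% CO2, qHTS titration format.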
An asterisk follows results filed as active; ? = inconclusive; · = no result shown; [ ] = another dose, or the depositor's remark. The call rests on the fitted dose curve; in most records, active means well fitted curve in the direction sought with a large enough effect; inconclusive means small, poorly fitted or top-dose-only effect, or another doubt; inactive means no such curve, though single readings can be large; an effect the other way counts as inactive or inconclusive. Potency means the concentration at half of the fitted maximal effect.

SMILES	FLuc counter	SMN2 splice up	Rab9 prom act	Luc counter	ELG1 genotoxic	NPC1 prom act
Cc1ccccc1OCc1nnc(SCc2cc(=O)c3cc(F)ccc3[nH]2)n1C	5%	·	·	·	·	·
COCCNC(=O)c1cc(-c2ccc(-c3ccccc3)cc2)nc2ccccc12	-1%	·	12%	·	-14%	0%
COc1ccc(/C=C2\SC(=Nc3ccccc3OC)NC2=O)cc1	5.4µM*	·	4%	·	-1%	-26%
Cc1cc(/C([O-])=C(/C(=S)Nc2ccccc2)[n+]2ccccc2)c(C)n1-c1ccccc1	12µM*	0%	22%	1%	10µM*	17%
S=C(N/N=C/c1ccco1)NC1CC2CCC1C2 (stereo not drawn)	19µM*	·	?	·	?	?
Cc1cccc(OCC(=O)Nc2ccccc2OCc2cc(=O)n3cc(C)ccc3n2)c1	6%	·	·	·	·	·
CCOc1ccc(C(=O)N/N=C/c2ccccc2[N+](=O)[O-])cc1	1.7µM*	13µM*	1.4µM*	-3%	?	2.2µM*
CC(=O)Nc1ccc(/C=C/c2ccc3c([N+](=O)[O-])cccc3n2)cc1	?	?	1.1µM*	-1%	?	?
Cc1ccccc1OCC(=O)Nc1ccccc1CO	?	20%	-6%	1%	1%	14%
Cc1ccc(OCc2cc(=O)n3cc(C)sc3n2)c(C)c1	-15%	-13%	·	·	·	·
CC1CC1C(=O)Nc1nc(-c2ccccc2)cs1 (stereo not drawn)	24µM*	-7%	?	-3%	?	21%
COc1cc(NC(=O)C2CCN(S(=O)(=O)c3c(C)noc3/C=C/c3ccccc3F)CC2)cc(OC)c1OC	-1%	·	·	·	·	·
COc1ccc(NC(=O)c2c(NCc3cccc(F)c3)sc3c2CCC3)c(OC)c1	1%	·	·	·	·	·
COC(=O)c1ccc(OCC(=O)c2cccc(OC)c2)cc1	24µM*	5.6µM*	?	-5%	?	?
N/C(=N/OCC(=O)Nc1cccc2ccccc12)c1nonc1N	-6%	-11%	1%	-3%	-2%	3%
COc1cccc(C(=O)Nc2cc3c(cc2C(C)=O)OCCO3)c1	5.4µM*	29%	0%	1%	4%	0%
CCCCc1ccc(-c2ccc(Br)cc2)nc1	1.2µM*	3.5µM*	1µM*	-9%	?	1.3µM*
Cc1cccc(NC(=O)c2c(NC(=O)c3ccco3)sc3c2CCC(C(C)(C)C)C3)c1 (stereo not drawn)	4%	3%	·	·	·	·
O=C(O)c1cccc(NC(=O)c2ccc3c(c2)C(=O)N(Cc2ccco2)C3=O)c1	0.95µM*	·	-3%	-2%	1%	0%
CC(=O)c1ccc(NC(=O)CN(C)S(=O)(=O)c2cccc3nsnc23)cc1	-3%	21%	·	·	·	·
COc1ccc(-c2cc(C(F)(F)F)nc(SCC(=O)NCC(C)C)n2)cc1OC	3%	11%	·	·	·	·
Cc1cccc(NC(=O)c2ccc(C(=O)c3ccccc3)o2)c1	8.5µM*	16µM*	?	-2%	?	27%
S=C(c1ccc(-c2cccc(Cl)c2)o1)N1CCCCC1	2.7µM*	11µM*	2.5µM*	0%	?	3.5µM*
O=C1c2ccccc2S(=O)(=O)N1Cc1ccccc1[N+](=O)[O-]	0%	·	0%	·	-1%	8%
COc1ccc(C(=O)Nc2ccccc2C(=O)NC(Cc2c[nH]c3ccccc23)C(=O)O)cc1 (stereo not drawn)	15µM*	-10%	-3%	-1%	3%	2%
SMILES	FLuc counter	SMN2 splice up	Rab9 prom act	Luc counter	ELG1 genotoxic	NPC1 prom act
COc1ccc(Nc2cc(Nc3cccc(OC)c3)ncn2)cc1	2.7µM*	·	?	·	?	?
COc1ccc(/C=N/NC2=NCCCCC2)cc1	?	-3%	?	-1%	?	2%
Cc1ccc(Cl)cc1N1CCN(c2nc3ccc(C(=O)c4ccccc4)cc3n3cnnc23)CC1	2%	·	·	·	·	·
CC(=O)c1cccc(NC(=O)CSc2ccc(-c3ccc4c(c3)OCO4)nn2)c1	?	12%	?	-13%	-3%	27%
CCOC(=O)c1c(C)[nH]c(C(=O)CSc2nccc(C)n2)c1C	?	8.9µM*	2.8µM*	-1%	?	2.8µM*
Cc1nn2c3c(cnc2c1-c1ccc(F)cc1)C(=O)CC(c1ccccc1)C3 (stereo not drawn)	-2%	-1%	·	·	·	·

From PubChem BioAssay
